Laboratory results published in PubChem BioAssay (NCI).
This is part of a sample that, as a whole, favours compounds with a hit. Of some 83,000 tested, about 20% had one in any assay.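 Testing used 96-well plates and a 48-hour single-concentration exposure. Example: -40 means 40% of the starting cells died.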 Values without a mark were called inactive. The source made the active and inactive calls. Rule for the calls: active = growth percent below 10; inactive = the rest.

What follows are compounds tested on NCI-H322M lung (assay: NCI-60 one-dose screen, 48 h (100 = growth as untreated, 0 = no growth, -100 = all killed)). Conditions: 10 µM unless noted.
Work on O=C(/C=C/c1ccc2ccccc2c1)Nc1ncc(Cc2ccccc2)s1 yielded a growth of 46.3%.
O=C1c2cc3c(cc2-c2c1c1ccc(F)cc1c(=O)n2CCCN1CCOCC1)OCO3 gave a growth of 79.8%.
For C=C1CC[C@@H](C(=O)OC)Cc2nc(C)ccc21, the growth was 109%.
CCN1CCN(C(=O)[C@]23CCC(C)(C)C[C@@H]2C2=CC[C@@H]4[C@@]5(C)C/C(=C/c6cccnc6)C(=O)C(C)(C)[C@@H]5CC[C@@]4(C)[C@]2(C)CC3)CC1 was tested, and the growth was 62.3%.
Nc1c(C(=O)Nc2cccc3ccccc23)sc2nc3c(cc12)CCCC3 was tested, and the growth was 51.7%.
Work on CC(C)(C)c1cc(-n2c(-c3ccc(Cl)cc3)nc3cc(C(=O)Nc4ccc(Cl)cc4)ccc32)n[nH]1 yielded a growth of 82%.
Fc1ccc(Nc2nnc(-c3ccc(Cl)cc3)o2)cc1 showed a growth of 103%.
Work on O=C1/C(=C\c2ccc(Br)o2)SC(=S)N1CCc1ccc(O)cc1 yielded a growth of 88.3%.
In the case of CC(=O)c1c(C)[nH]c(-c2nc3ccc(N4CCN(C)CC4)cc3[nH]2)c1-c1ccc2c(c1)OCCO2, the growth is reported as 45.8%.
Compound COc1ccc2[nH]c(-c3ccc(Cl)cc3)cc(=O)c2c1 has a growth of 92%.
With CCC1C(=O)COC1=O (stereo unspecified) the growth was 104%.
COc1ccc(O)c(-c2cc(-c3ccc(Cl)cc3)c(C#N)c(=O)[nH]2)c1 showed a growth of 101%.
C=C(C)[C@@H]1CC[C@]2(C)[C@H](CC[C@@H]3[C@H]4[C@H]5OC[C@@]4(CCC5(C)C)CC[C@]32C)[C@@]1(C)CCCN showed a growth of 30.9%.
Compound CN1CCN(CCOc2ccc(-c3cnc4c(-c5cccc(F)c5)cnn4c3)cc2)CC1 has a growth of 89.8%.
Cc1cc(N(CCNc2ccnc3cc(Cl)ccc23)Cc2ccco2)nc(Cl)n1 gave a growth of 12.6%.
COc1ccc(CCN2C(=O)C(C)(C)SC2=S)cc1OC was tested, and the growth was 103%.
In the case of Cc1cc2nc3c4cc(O)ccc4n(CCN(C)C)c3nc2cc1C, the growth is reported as -11% (active).
With CCCCC(=O)OC1CCCCC1C (stereo unspecified) the growth was 111%.
In the case of COc1ccc2c(c1)c(-c1nc(-c3c[nH]c4ncccc34)cs1)cn2CCCN1CCCCC1, the growth is reported as 56.4%.
CC(=O)c1c(C)[nH]c(-c2nc3ccc(N4CCN(C)CC4)cc3[nH]2)c1-c1ccc(OCC2CCOCC2)cc1 gave a growth of 41.1%.
Compound Cc1nc([P+](c2ccccc2)(c2ccccc2)c2ccccc2)c(Sc2sc(-c3ccccc3)nc2[P+](c2ccccc2)(c2ccccc2)c2ccccc2)o1 has a growth of 28.2%.
NNC(=O)c1nc2ccccc2[nH]1 was tested, and the growth was 107%.
Compound O=P(O)(c1ccccc1)c1ccccc1I has a growth of 94.1%.
For COc1ccc(OC)c(-c2c(C#N)c(-c3ccco3)nc3c2c(-c2ccccc2)nn3-c2ccccc2)c1, the growth was 103%.
Compound CNC(=O)c1cc(Oc2ccc3nc(NC(=O)Nc4ccc(Cl)cc4)sc3c2)ccn1 has a growth of 66.8%.
Work on Clc1cc(Cl)cc(Nc2ccc3c(OCCCN4CCOCC4)cccc3n2)c1 yielded a growth of 45.1%.
With N#CC1=C(N)Oc2c(c(N)nn2-c2ccccc2)C1c1ccc(Cl)cc1Cl (stereo unspecified) the growth was 104%.
CC(C)(C)c1ccc(OCCCCCCCN2CCNCC2)cc1 showed a growth of 53.6%.
Work on Cc1cc(Cl)nc(N(CCCNc2ccnc3cc(Cl)ccc23)Cc2ccco2)n1 yielded a growth of 42.8%.
Work on CC1(C)NCCC[C@]2(C)[C@H]3CC[C@@H]4[C@H]5[C@H](C(=O)/C=C/c6ccccn6)CC[C@]5(CO)CC[C@@]4(C)[C@]3(C)CC[C@@H]12 yielded a growth of 86.4%.
With NCCNc1nc(-c2ccccc2)nc2nc(-c3ccccc3)oc12 the growth was 104%.
For COc1cnc2c(c1)C(=O)c1c-2n(CCCNC(C)C)c(=O)c2cc([N+](=O)[O-])ccc12, the growth was -31.6% (active).
For COc1cnc2c(c1)C(=O)c1c-2n(CCCNC2=NCCS2)c(=O)c2cc([N+](=O)[O-])ccc12, the growth was -19.6% (active).
For CCC(c1ccc(OC)cc1)C(CC)c1ccc(O)c(CN2CCCCC2)c1 (stereo unspecified), the growth was 70.7%.
COc1cc2nc(Cl)nc(Nc3cccc(C(=O)/C=C/c4ccccc4)c3)c2cc1OC gave a growth of 90.3%.
CC1(C)C(=O)/C(=C\c2ccco2)C[C@]2(C)[C@H]3CC[C@@H]4[C@@H](C(=O)/C=C/c5ccco5)CC[C@@]4(C)[C@]3(C)CC[C@@H]12 was tested, and the growth was 105%.
With CCCC1CCCCN1C(=O)OCC(C)C (stereo unspecified) the growth was 104%.
Cc1ccc(-c2nn(Cc3cn(-c4cc(C)nc5ccccc45)nn3)c3ncnc(N)c23)cc1 showed a growth of 40.6%.

Each compound was assayed on HOP-62 NSCLC in the same assay as above. Conditions: 10 µM unless noted.
O=C(/C=C/c1ccc2ccccc2c1)Nc1ncc(Cc2ccccc2)s1 showed a growth of 56.7%.
Work on O=C1c2cc3c(cc2-c2c1c1ccc(F)cc1c(=O)n2CCCN1CCOCC1)OCO3 yielded a growth of 18.9%.
Compound C=C1CC[C@@H](C(=O)OC)Cc2nc(C)ccc21 has a growth of 106%.
For CCN1CCN(C(=O)[C@]23CCC(C)(C)C[C@@H]2C2=CC[C@@H]4[C@@]5(C)C/C(=C/c6cccnc6)C(=O)C(C)(C)[C@@H]5CC[C@@]4(C)[C@]2(C)CC3)CC1, the growth was 44.5%.
With Nc1c(C(=O)Nc2cccc3ccccc23)sc2nc3c(cc12)CCCC3 the growth was 29.9%.
Work on CC(C)(C)c1cc(-n2c(-c3ccc(Cl)cc3)nc3cc(C(=O)Nc4ccc(Cl)cc4)ccc32)n[nH]1 yielded a growth of 83.6%.
For Fc1ccc(Nc2nnc(-c3ccc(Cl)cc3)o2)cc1, the growth was 89.5%.
O=C1/C(=C\c2ccc(Br)o2)SC(=S)N1CCc1ccc(O)cc1 gave a growth of 83.5%.
CC(=O)c1c(C)[nH]c(-c2nc3ccc(N4CCN(C)CC4)cc3[nH]2)c1-c1ccc2c(c1)OCCO2 was tested, and the growth was 33.7%.
Work on COc1ccc2[nH]c(-c3ccc(Cl)cc3)cc(=O)c2c1 yielded a growth of 104%.
Compound CCC1C(=O)COC1=O (stereo unspecified) has a growth of 77.1%.
Compound COc1ccc(O)c(-c2cc(-c3ccc(Cl)cc3)c(C#N)c(=O)[nH]2)c1 has a growth of 64%.
C=C(C)[C@@H]1CC[C@]2(C)[C@H](CC[C@@H]3[C@H]4[C@H]5OC[C@@]4(CCC5(C)C)CC[C@]32C)[C@@]1(C)CCCN showed a growth of 96.3%.
In the case of CN1CCN(CCOc2ccc(-c3cnc4c(-c5cccc(F)c5)cnn4c3)cc2)CC1, the growth is reported as 90%.
For Cc1cc(N(CCNc2ccnc3cc(Cl)ccc23)Cc2ccco2)nc(Cl)n1, the growth was -48.2% (active).
Compound COc1ccc(CCN2C(=O)C(C)(C)SC2=S)cc1OC has a growth of 103%.
Cc1cc2nc3c4cc(O)ccc4n(CCN(C)C)c3nc2cc1C was tested, and the growth was 3.06% (active).
CCCCC(=O)OC1CCCCC1C (stereo unspecified) showed a growth of 98.9%.
COc1ccc2c(c1)c(-c1nc(-c3c[nH]c4ncccc34)cs1)cn2CCCN1CCCCC1 gave a growth of 37.4%.
Compound CC(=O)c1c(C)[nH]c(-c2nc3ccc(N4CCN(C)CC4)cc3[nH]2)c1-c1ccc(OCC2CCOCC2)cc1 has a growth of 24.7%.
In the case of Cc1nc([P+](c2ccccc2)(c2ccccc2)c2ccccc2)c(Sc2sc(-c3ccccc3)nc2[P+](c2ccccc2)(c2ccccc2)c2ccccc2)o1, the growth is reported as 9.57% (active).
NNC(=O)c1nc2ccccc2[nH]1 was tested, and the growth was 97.4%.
O=P(O)(c1ccccc1)c1ccccc1I showed a growth of 94.8%.
For COc1ccc(OC)c(-c2c(C#N)c(-c3ccco3)nc3c2c(-c2ccccc2)nn3-c2ccccc2)c1, the growth was 106%.
For CNC(=O)c1cc(Oc2ccc3nc(NC(=O)Nc4ccc(Cl)cc4)sc3c2)ccn1, the growth was 6.54% (active).
In the case of Clc1cc(Cl)cc(Nc2ccc3c(OCCCN4CCOCC4)cccc3n2)c1, the growth is reported as 57.4%.
In the case of N#CC1=C(N)Oc2c(c(N)nn2-c2ccccc2)C1c1ccc(Cl)cc1Cl (stereo unspecified), the growth is reported as 92.8%.
CC(C)(C)c1ccc(OCCCCCCCN2CCNCC2)cc1 showed a growth of 54%.
Cc1cc(Cl)nc(N(CCCNc2ccnc3cc(Cl)ccc23)Cc2ccco2)n1 was tested, and the growth was 25.7%.
For CC1(C)NCCC[C@]2(C)[C@H]3CC[C@@H]4[C@H]5[C@H](C(=O)/C=C/c6ccccn6)CC[C@]5(CO)CC[C@@]4(C)[C@]3(C)CC[C@@H]12, the growth was 77%.
NCCNc1nc(-c2ccccc2)nc2nc(-c3ccccc3)oc12 was tested, and the growth was 85.6%.
COc1cnc2c(c1)C(=O)c1c-2n(CCCNC(C)C)c(=O)c2cc([N+](=O)[O-])ccc12 was tested, and the growth was -53.2% (active).
In the case of COc1cnc2c(c1)C(=O)c1c-2n(CCCNC2=NCCS2)c(=O)c2cc([N+](=O)[O-])ccc12, the growth is reported as -59.6% (active).
Work on CCC(c1ccc(OC)cc1)C(CC)c1ccc(O)c(CN2CCCCC2)c1 (stereo unspecified) yielded a growth of 95.5%.
COc1cc2nc(Cl)nc(Nc3cccc(C(=O)/C=C/c4ccccc4)c3)c2cc1OC gave a growth of 70.1%.
CC1(C)C(=O)/C(=C\c2ccco2)C[C@]2(C)[C@H]3CC[C@@H]4[C@@H](C(=O)/C=C/c5ccco5)CC[C@@]4(C)[C@]3(C)CC[C@@H]12 was tested, and the growth was 83.2%.
CCCC1CCCCN1C(=O)OCC(C)C (stereo unspecified) showed a growth of 118%.
Cc1ccc(-c2nn(Cc3cn(-c4cc(C)nc5ccccc45)nn3)c3ncnc(N)c23)cc1 gave a growth of 60.4%.
